Screening data as filed in PubChem.
Hits are enriched below; roughly 8% of the tested compounds scored in any of these assays.
HT1080 IDH1KD tx = qHTS for induction of synthetic lethality in tumor cells producing 2HG: qHTS for the HT-1080-IDH1KD cell line; AID 686971, 2013; 360,000 compounds, 2% hits; HT-1080 IDH1 knockdown viability, ATP luminescence, 48 h; Potency, µM (doses to about 46.1 µM), inactives show at the top dose activity, negative = toxicity, usual class: cytotoxic;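 further: 0% = DMSO wells and -100% = cell-free medium wells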
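Cytotoxicity counter-line: IDH1KD HT-1080, 48 h, CellTiter-Glo. Curves classed by r2, magnitude and activity.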
SW480 rereplic = A quantitative high throughput screen for small molecules that induce DNA re-replication in SW480 colon adenocarcinoma cells. SW480 DNA re-replication, Hoechst DNA content imaging, 48 h. Potency, µM (titrated, usually from 46.1 µM), inactives show top-dose re-replication activation, actives largely listed as activators. 340,000 compounds, 1.8% hits; further: % of control where 0% means no effect; nearly all actives have a fitted effect of over 55% in size
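Treated cells incubate 48 hr (37 C, 5% CO2), are stained 40 min with Hoechst, and nuclear fluorescence is enumerated; a rise in nuclei with high DNA signal marks re-replication.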
KB-V1 cytotox = qHTS assay for MDR1-selective chemotherapeutics: Primary screen using the drug-selected MDR subline cells KB-V1; KB-V1 MDR cells viability, CellTiter-Glo, 72 h; Potency, µM (titrated, usually from 46.1 µM), hits mostly cytotoxic; 400,000 compounds, 3.4% hits; further: on the % scale 0 is the no-effect control and ±100 the full control effect; nearly all actives have a fitted effect of over 60% in size
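Readout: CellTiter-Glo luminescence, 10 min after addition. Cells: KB-V1 MDR subline, 72 h at 37 degrees C with compound. Analysis: corrected, normalized data fitted to concentration-effect curves.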
HT1080-NT tox = qHTS for induction of synthetic lethality in tumor cells producing 2HG: qHTS for the HT-1080-NT fibrosarcoma cell line; HT-1080-NT fibrosarcoma viability, CellTiter-Glo ATP luminescence, 48 h; Potency, µM (doses to about 46.1 µM), without a hit: at the highest dose activity, negative = less viability, actives largely listed as cytotoxic; 360,000 compounds, 1.6% hits; AID 686970, 2013;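 further: NT is the 2HG producing partner of a matched IDH1 knockdown line; 0% = DMSO-treated cells and -100% = media-only wells without cells; nearly all actives have a fitted effect of over 55% in size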
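HT-1080-NT fibrosarcoma cells (2HG-overproducing), 750 cells/well in RPMI with 5% FBS, dosed after 2 h and incubated 48 h at 37C. CellTiter-Glo luminescence normalized to DMSO and no-cell wells; concentration-response curves fitted and classed.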
MCF10A rerep = A quantitative high throughput screen for small molecules that induce DNA re-replication in MCF 10a normal breast cells; 350,000 compounds, 2.9% hits; AID 624296, 2012; Potency, µM (top dose mostly 46.1 µM), without a hit: at the top dose activity, positive = re-replication, hits mostly activators; MCF 10A DNA re-replication, Hoechst nuclear intensity, 48 h; further: % of control where 0% means no effect; nearly all actives have a fitted effect of over 50% in size
KB-3-1 cytotox = qHTS assay for MDR1-selective chemotherapeutics: Primary screen using the parental adenocarcinoma cell KB-3-1 | KB-3-1 viability, CellTiter-Glo ATP luminescence, 72 h | 400,000 compounds, 1.4% hits | AID 1347075, 2019 | Potency, µM (titrated, usually from 46.1 µM), actives largely listed as cytotoxic; further: on the % scale 0 is the no-effect control and ±100 the full control effect; nearly all actives have a fitted effect of over 60% in size
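Parental KB-3-1 viability, qHTS format: 72 h compound exposure, 37 °C; CellTiter-Glo; media-only wells and DMSO plates as controls; concentration-effect fits on corrected data.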
* marks the source's active call; other numbers are inactive results; i = inactive; ? = inconclusive; nt = not tested or not shown; [ ] = remark or other dose. The call rests on the fitted dose curve; in most records, active means well fitted curve in the direction sought with a large enough effect; inconclusive means small, poorly fitted or top-dose-only effect, or another doubt; inactive means no such curve, though single readings can be large; an effect the other way counts as inactive or inconclusive. Potency means the concentration at half of the fitted maximal effect.

SMILES	HT1080 IDH1KD tx	SW480 rereplic	KB-V1 cytotox	HT1080-NT tox	MCF10A rerep	KB-3-1 cytotox
Cc1ccc(NS(=O)(=O)c2cccc(C(=O)N3CCCCC3)c2)cc1	12%	-1%	12µM*	9%	23%	i
Cn1c2ccccc2c2cnn(CC(=O)Nc3ccccc3Br)c(=O)c21	2%	-3%	i	0%	?	i
COc1ccc(-c2oc3ccc(N4CCOCC4)cc3c2C#CC2(O)CCCCC2)cc1	21µM*	?	i	?	?	21µM*
c1csc(-c2nc(CN3CCSCC3)cs2)c1	-27%	-5%	i	-7%	-1%	?
CC1=CC(Cc2ccccc2)N(C)C(C(N)=O)C1 (stereo not drawn)	28%	nt	i	?	nt	i
CC1=CC(C)(C)Nc2ccc(OC(=O)c3cccnc3)cc21	?	3.7µM*	?	?	2.6µM*	?
CC1(C)CCCN(C(=O)N2c3ccccc3Sc3ccccc32)C1	?	15%	i	-23%	13µM*	i
Cc1ccc2c(CN(C)Cc3ccc(OC(F)F)cc3)cc(=O)oc2c1C	-15%	-13%	16µM*	-2%	15%	?
COc1ccc(/C=C/C(=O)Nc2ccc(-n3nncc3-c3ccccc3)cc2)cc1OC	-9%	-3%	?	-1%	5%	i
Cc1cccc(C)c1NC(=O)C(c1cc2ccccc2o1)N1CCC(c2ccccc2)CC1 (stereo not drawn)	13%	nt	21µM*	-1%	nt	?
COC(=O)CCC(=O)Nc1sc(C)c(C)c1C(N)=O	21%	-5%	?	26%	-1%	i
Cc1ccc(CNC(=O)Cc2ccc(-n3c(=O)[nH]c4ccsc4c3=O)cc2)cc1	4.1µM*	6.5µM*	i	3.7µM*	2.1µM*	1.3µM*
Cc1ccc(-c2nn(-c3ccccc3)cc2CO)cc1	-14%	-5%	i	-8%	-1%	i
CCOC(=O)C1CCN(C(c2cccnc2)c2c(NC(=O)c3ccco3)sc(C)c2C)CC1 (stereo not drawn)	?	?	2.9µM*	-19%	?	3.3µM*
CCOc1ccccc1NC(=O)C1CCCN1C(=O)c1cccs1 (stereo not drawn)	10%	7%	i	10%[9.24 µM]	-6%	i
COc1ccc(OCc2n(CC(=O)OC3CC(C)CCC3C(C)C)c3ccccc3[n+]2C)cc1 (stereo not drawn)	5.8µM*	26%	?	5.8µM*	?	13µM*
CCOc1cc(Br)cc(/C=C2\SC(=Nc3ccccc3)NC2=O)c1O	-17%	-1%	?	-9%	8.2µM*	?
O=C(C#Cc1ccccc1)c1ccc([N+](=O)[O-])cc1	?	13µM*	?	?	?	23µM*
CC1=C(C(=O)N(C)C)C(c2ccc(Cl)c(Cl)c2)NC(=O)N1 (stereo not drawn)	14%	-1%	i	15%	-3%	i
CN(C(=O)COc1ccccc1C(=O)NCCOc1ccccc1)c1ccccc1	?	1%	8.2µM*	21µM*	18µM*	15µM*
CNC(=O)c1c(NC(=O)c2ccc(S(=O)(=O)N(C)c3ccccc3)cc2)sc2c1CCN(C(C)C)C2	-1%	?	?	-4%	15µM*	i
CN(Cc1ccccc1)C(=S)Nc1ccc(OC(F)F)cc1	10%	-5%	15µM*	13%	-3%	i
O=C(COc1ccc(Cl)cc1Cl)NCc1ccco1	5%	-1%	i	11%	5%	i
COc1ccc(CNC(=O)C2CCN(S(=O)(=O)c3ccc4c(c3)NC(=O)C(C)S4)CC2)cc1 (stereo not drawn)	-4%	18%	i	-11%	13%	i
O=C(N/N=C/c1cccs1)c1ccc2ccccc2c1	-14%	?	?	?	23µM*	21µM*
SMILES	HT1080 IDH1KD tx	SW480 rereplic	KB-V1 cytotox	HT1080-NT tox	MCF10A rerep	KB-3-1 cytotox
CC(=O)O[C@H]1[C@@H](O)[C@H](O)[C@H](Oc2c(O)c(C)c3c4c2[C@@H](C)CC[C@@H]4[C@@H](C)C[C@H]3C=C(C)C)O[C@H]1C	?	-13%	26µM*	?	?	?
COc1cc2c(cc1NC(=O)COC(=O)[C@@H](NC(=O)c1ccccc1F)C(C)C)oc1ccccc12	9%	-14%	16µM*	4%	-1%	i
Cc1ccc(-c2nnc3ccc(SCC(=O)N4CCCc5ccccc54)nn23)cc1	?	-8%	16µM*	-24%	4%	i
Cc1cc(/C=C(\C#N)C(=O)NCc2ccccc2)cc(C)c1O	15%	-9%	?	2%	-4%	i
O=C(Sc1ccc(Cl)cc1)c1ccccn1	23µM*	-6%	i	?	9%	i
Cc1cccc(-c2ncc(CN3CCN(C4CCCC4)C(CCO)C3)cn2)c1 (stereo not drawn)	-19%	?	?	-22%	14%	i
CC(=O)Nc1ccc(S(=O)(=O)Oc2ccc(N3C(=O)C4CCCCC4C3=O)cc2)cc1 (stereo not drawn)	-12%	-16%	18µM*	-17%	9%	?
CN1c2ccc(Cl)cc2C(=O)NC1c1ccc([N+](=O)[O-])s1 (stereo not drawn)	23µM*	42%	i	?	12µM*	i
O=C(OCc1ccc(O)cc1)c1c(-c2ccsc2)oc2ccc(N3CCOCC3)cc12	?	21µM*	?	?	21µM*	?
CCc1nc(SCC(=O)Nc2cccc3ccccc23)[nH]c(=O)c1C	10%	-3%	i	18%	3%	i
CC(Sc1ccc(Br)cc1)C(N)=O (stereo not drawn)	7%	3%	i	18%	1%	i
COc1ccc(CCN2C(=O)CC(N3CCN(S(=O)(=O)c4ccccc4)CC3)C2=O)cc1 (stereo not drawn)	1%	-8%	i	-8%	0%	i
O=C1CCCC/C1=N\Nc1ccc(OCc2ccccc2)cc1	5.2µM*	-30%	i	?	28%	i
CCOc1ccccc1C1C2CCCCC2(O)CCN1C(=O)c1cccs1 (stereo not drawn)	-2%	7%	23µM*	2%	-3%	i
Cc1ccc2nc(-c3ccc(C)o3)c(Nc3ccc4c(c3)OCO4)n2c1	0%	nt	nt	4%	nt	nt
CCN(CCCNS(=O)(=O)c1cc(-c2cc(C)no2)ccc1C)Cc1ccccc1	-21%	?	i	-11%	1%	?
Cc1ccccc1Nc1c(C)c(C)nc2ncnn12	-20%	-49%	i	-22%	1%	i
